# Screening results (PubChem BioAssay)
# A selection: hits, their analogues and other compounds. The true share with any hit is near 2.8%.
# IP6K1 inh: inhibitors of human IP6K1; IP6K1 kinase, ADP-Glo luminescence, 2 h; hits give low values; 140,000 tested, 0.81% active; AID 1645851; activity change, % (series mostly up to about 58 µM); in the data active means activity change below about -25%; further: on the % scale 0 is the no-effect control and ±100 the full control effect
# Target sequence (Q92551 whole entry, looked up): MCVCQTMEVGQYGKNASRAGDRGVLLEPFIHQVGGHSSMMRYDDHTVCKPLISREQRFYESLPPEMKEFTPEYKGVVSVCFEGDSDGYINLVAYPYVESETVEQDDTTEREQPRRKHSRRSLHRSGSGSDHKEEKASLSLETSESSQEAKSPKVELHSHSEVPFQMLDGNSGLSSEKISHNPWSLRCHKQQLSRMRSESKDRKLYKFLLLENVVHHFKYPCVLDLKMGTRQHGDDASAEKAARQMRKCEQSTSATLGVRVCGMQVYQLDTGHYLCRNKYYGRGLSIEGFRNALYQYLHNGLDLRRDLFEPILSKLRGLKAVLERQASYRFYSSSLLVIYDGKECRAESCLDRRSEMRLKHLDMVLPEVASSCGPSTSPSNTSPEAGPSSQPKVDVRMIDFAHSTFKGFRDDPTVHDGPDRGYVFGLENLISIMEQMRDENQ
#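 ADP-Glo luminescence measures ADP made by human IP6K1 during a 2 h RT reaction with ATP/IP6 (mix at 1.3 mM/130 uM); top library doses 57.5 and 19.1 uM final.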
# KDM5B inh: inhibitors of human KDM5B histone demethylase; Q9UGL1; KDM5B demethylase, FDH-coupled NADH fluorescence (FDH is formaldehyde dehydrogenase); AID 1347165; Potency, µM (doses to about 57.7 µM), most hits filed as inhibitors; 220,000 tested, 2.6% active; further: potency means the concentration at half of the fitted maximal effect; 0% is about no effect; nearly all actives have a fitted effect of over 70% in size
#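 qHTS format, multiple compound concentrations. Buffer 50 mM HEPES pH 7.5/0.01% Tween-20; 200 nM KDM5BΔAP final; 10 min compound preincubation; substrate-mix levels 12.5 µM peptide, 25 µM α-KG, 0.25 mM NAD⁺; 30 min RT; ΔRFU.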
# HEK293 viab: cell viability loss counter-screen; AID 1671193; Potency, µM (doses to about 57.1 µM), without a hit: at the highest dose activity change, negative = cytotoxicity, usual class: cytotoxic; 150,000 tested, 0.12% active; HEK-293-SNCA-luc viability, GF-AFC fluorescence, 24 h;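 further: potency means the concentration at half of the fitted maximal effect; 0% = DMSO-treated cells and -100% = medium-only wells without cells; nearly all actives have a fitted effect of over 30% in size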
#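 HEK-293-SNCA-luc cells (1500/well) plated 24 h, then exposed 24 h to a dilution series; GF-AFC added 30 min at 37C, fluorescence 405/540 nm; normalised to medium-only and DMSO wells, Hill fit.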
# SNCA expr inhib: SNCA gene expression inhibition; HEK-293 SNCA-luciferase knock-in, luminescence, 24 h; Potency, µM (titrated, usually from 57.2 µM), without a hit: top-dose activity change, negative = inhibition, usual class: inhibitors; 140,000 tested, 0.17% active; AID 1671194;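 further: potency means the concentration at half of the fitted maximal effect; plate controls were DMSO cells for no effect and cell-free wells for full effect; nearly all actives have a fitted effect of over 45% in size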
# * = called active by the depositor; i = inactive; ? = inconclusive; / = no result shown; [ ] = another dose, or the depositor's remark. Unless noted, the call rests on the fitted dose curve; in most records, active means well fitted curve in the direction sought with a large enough effect; inconclusive means small, poorly fitted or top-dose-only effect, or another doubt; inactive means no such curve, though single readings can be large; an effect the other way counts as inactive or inconclusive.
SMILES,IP6K1 inh,KDM5B inh,HEK293 viab,SNCA expr inhib
Cc1cc2c(-c3ccc(S(C)(=O)=O)cc3)nc(-c3c(C)noc3C)cc2[nH]1,-19.4,35.5µM*,-2.2%[87.6 µM],54.7%[87.6 µM]
CC(=O)N[C@H]1CO[C@H]2[C@@H]1OC[C@@H]2Nc1nccc(-c2cccc(F)c2)n1,-8.0,35.5µM*,2.8%[87.6 µM],?
COc1ccc([S+](=O)([O-])N2CCC3(CC2)OCCN(CC2CC2)C3=O)cc1,10.2,i,-1.5%[87.6 µM],-10.0%[87.6 µM]
CC1=C[C@@H](CNC(=O)c2ccccc2)[C@H](C(C)C)C[C@H]1Cc1nc2ccccc2n1C,8.5,i,11.2µM*,?
Cc1cc(C(=O)N[C@@H]2CN(c3ccncn3)C[C@H]2CN(C)C)no1,22.8,i,5.4%,-1.6%
Cc1cnc(C(=O)N2CCC(C3CCN(S(C)(=O)=O)CC3)C2)cn1 (configuration not stated),2.8,i,-2.2%[12.5 µM],4.3%
CCCCNc1ncc(C(=O)O)c(C)n1,0.8,14.1µM*,-3.4%,5.3%
CC(Oc1cc(Cl)ccc1Cl)C(=O)Nc1ccnn1C(C)C (configuration not stated),/,i,/,/
O=C(NCC1CC1)c1cc(Br)cn2ccnc12,-7.7,?,9.3%[87.6 µM],24.2%[87.6 µM]
c1cc(CN2CCc3c(sc4ncnc(N5CCCC5)c34)C2)ccn1,-7.9,25.1µM*,?,83.2%
CS(=O)(=O)N1C[C@H]2CCN(C(=O)c3ccc4[nH]ccc4c3)C[C@H]21,10.6,i,1.1%[12.5 µM],13.9%
CCCCNC(=S)Nc1ccc(Br)c(C)c1,/,i,/,/
Cc1nc2ccc(C(=O)OCc3ccccn3)cc2nc1C,/,i,/,/
O=C(Nc1nn(Cc2ccc(Cl)cc2Cl)cc1Cl)c1nc2ncccn2n1,/,i,/,/
Cc1ccc2c(C(=O)NCc3ccccc3C(F)(F)F)cc(NC(=O)C(C)C)cc2n1,4.1,25.1µM*,-3.5%,-20.1%
COc1ccc(-c2cc(N3CCCC(NC(=O)c4cccc(N(C)C)c4)C3)n[nH]2)cc1 (configuration not stated),0.0,28.2µM*,-18.3%,26.0%
COc1ccccc1CN1CCCn2nc(C)c(-c3ccccc3C(N)=O)c21,13.1,31.6µM*,?,3.55µM*
COc1cccc(Nc2ncc3c(n2)C(C)(C(=O)Nc2nc(C)cs2)CC3)c1 (configuration not stated),-9.5,35.5µM*,-15.1%[87.6 µM],-7.5%[87.6 µM]
Cc1ccc(S(=O)(=O)Nc2cc3c(cc2SC2CCCCC2)n(C)c(=O)n3C)cc1,/,i,/,/
O=C(c1ccc(Cl)nc1)N1CCn2c(nnc2-c2ccccc2)C1,-1.4,i,8.0%[87.6 µM],-0.9%[87.6 µM]
O=C(NCC1Cn2cccc2CN1Cc1ccccc1)c1ccccn1 (configuration not stated),-7.6,/,5.1%,-16.7%
CN1CC2(CCCN(CC3CC3)C2)c2cc(C(=O)NCCc3ccccn3)ccc21 (configuration not stated),2.4,39.8µM*,3.1%[87.6 µM],1.7%[87.6 µM]
N#Cc1ccc(/C=N/Nc2ccc3ccccc3c2)cc1,/,i,/,/
Cn1ccnc1-c1ccc(N2CC[C@](C)(O)[C@@H](O)C2)nn1,-4.1,?,5.5%,220.3%
O=C(NC1CC1)C1CCN(c2nc3ncccc3o2)CC1,10.1,/,1.4%[87.6 µM],17.3%[87.6 µM]
SMILES,IP6K1 inh,KDM5B inh,HEK293 viab,SNCA expr inhib
Cc1noc(-c2cn(C3CCN(C(=O)c4cccc5[nH]ccc45)CC3)nn2)n1,17.4,?,-0.8%,3.8%
CN(C)c1ccc(-c2noc([C@@H]3CCCN3Cc3cnc4ccccc4c3)n2)cn1,18.5,28.2µM*,-20.4%[87.6 µM],-39.1%[87.6 µM]
COc1ccc(CCNC(=O)c2noc(-c3ccc[nH]c3=O)n2)cc1OC,-0.2,31.6µM*,2.2%,1.8%
O=C(NCc1cccnc1)c1nc(-c2ccc(Cl)cc2)c2ccccn12,14.8,28.2µM*,-0.6%,-1.0%
Cc1ccsc1C(=O)N[C@@H]1CN(c2ncccn2)C[C@H]1CN(C)C,11.3,31.6µM*,0.1%,3.4%
CCOc1ccc(-c2cc3c(=O)n(CCNC(=O)c4cccc(N(C)C)c4)ccn3n2)cc1,-9.5,31.6µM*,-5.7%,94.1%
CC(=O)c1ccc(OCC(=O)c2ccc3c(c2)OCO3)cc1,/,i,/,/
Cc1ccsc1/C=C(/C#N)C(=O)NC1CCCCC1C (configuration not stated),/,i,/,/
c1ccc(CCCNc2ncncc2-c2nc(-c3ccccc3)no2)cc1,-10.6,28.2µM*,10.8%,-17.1%
O=C1[C@@H]2C[C@@H](O)CN2C2(CN(Cc3ccccn3)C2)C(=O)N1Cc1cccc(Cl)c1,7.9,i,2.1%[87.6 µM],1.2%[87.6 µM]
Cc1cn2nc(C(=O)Nc3ccc(F)cc3C)cc2c(N2CCSCC2)n1,0.0,25.1µM*,?,28.4%
Cc1nc(Nc2n[nH]c3c2CN(C(=O)N[C@H](CN(C)C)c2ccccc2)C3(C)C)c2sccc2n1,28.2,/,?,0.0152µM*
COc1ccc(C(C)NC(=O)CC(C)(C)C)cc1OC (configuration not stated),/,i,/,/
C/C(=N/Nc1ccccc1)C1(C)N(O)C(C)(C)C(c2ccc(C)cc2)=[N+]1[O-] (configuration not stated),/,i,/,/
Cn1ccnc1-c1ccc(N2CCC(C(O)Cc3ccccc3)CC2)nn1 (configuration not stated),5.0,28.2µM*,-12.7%,-33.5%
CCn1cnnc1-c1nn(C)c2c1CN(C(=O)CCC1CCCC1)CC2,-10.8,22.4µM*,6.0%,-19.9%
COc1ccccc1OCc1cc(C(=O)NCc2cnc(C)cn2)n[nH]1,4.6,i,-3.1%,-2.7%
COc1cccc(NCc2nnc(C(=O)N3CCC[C@@H]3C(c3ccccc3)c3ccccc3)n2-c2cccnc2)c1,-8.7,i,-7.5%,3.9%
COc1ccc(/C=C/c2ccc3c(c2)C(=O)N2CC[C@H](NC(=O)CCC(=O)O)[C@H]2C(=O)N3)cc1,6.5,28.2µM*,-3.3%,-10.5%
COc1cc(-c2nc(-c3c(C)noc3C)cc3[nH]c(C)cc23)ccn1,-17.0,31.6µM*,-15.6%[87.6 µM],56.3%[87.6 µM]
CCC(c1cccs1)N1C(=O)[C@H]2CN(S(=O)(=O)c3ccccc3)C[C@H]2C1=O (some centres not stated),4.5,i,3.7%,-19.1%
O=[S+]([O-])(NC1CCN(c2nc3ncccc3o2)CC1)c1cccs1,-2.3,22.4µM*,5.3%,-8.0%
Cc1cccc(NC(=O)[C@@H]2COCC(=O)N2Cc2ccc(F)cc2)c1,-12.6,/,-12.8%,5.8%
CCOc1ccccc1-c1noc(-c2nnn3c2COC(c2ccc(OC)cc2)C3)n1 (configuration not stated),-1.5,17.8µM*,9.3%,5.0%
